High-throughput results deposited in PubChem by National Center for Advancing Translational Sciences (NCATS).
GLP-1R inv ag – inverse agonists of human GLP-1 receptor. actives 1.6% (n = 410,000). Potency, µM (highest dose often 38.3 µM), for inactives: top-dose activity change, negative = inhibition, usual class: inhibitors. AID 624417. HEK293 GLP-1R CRE-luciferase, luminescence, 24 h; GLP-1R form is constitutively active; note: potency is the fitted concentration of half-maximal effect; % is set by controls: 0 for no effect and ±100 for the full control effect; nearly all actives have a fitted effect of over 55% in size
Target sequence (P43220 whole entry, looked up): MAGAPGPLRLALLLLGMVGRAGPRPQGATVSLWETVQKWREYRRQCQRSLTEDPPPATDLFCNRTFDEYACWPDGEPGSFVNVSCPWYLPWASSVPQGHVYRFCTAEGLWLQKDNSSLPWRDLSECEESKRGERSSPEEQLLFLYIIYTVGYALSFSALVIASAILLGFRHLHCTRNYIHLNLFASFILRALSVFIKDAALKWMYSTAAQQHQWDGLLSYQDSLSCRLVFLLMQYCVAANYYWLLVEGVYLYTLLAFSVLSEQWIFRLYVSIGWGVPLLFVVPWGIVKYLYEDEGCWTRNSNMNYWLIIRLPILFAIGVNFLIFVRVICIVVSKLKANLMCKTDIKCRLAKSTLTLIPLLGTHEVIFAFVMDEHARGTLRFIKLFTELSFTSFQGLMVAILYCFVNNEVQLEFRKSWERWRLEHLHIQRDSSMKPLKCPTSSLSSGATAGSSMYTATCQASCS
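Stable HEK293 clone (constitutively active GLP-1R + cAMP-response luciferase); 200 cells/uL plated, 12 h pre-culture, compound 24 hr, 37 deg C/5% CO2; detection reagent 12 min RT; luminescence.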
GLP1R cytotox – cytotoxic in the GLP-1 receptor inverse agonist counter-screen | HEK293 cAMP-luciferase reporter cells, luminescence, 24 h | Potency, µM (doses to about 38.3 µM), for the others: at the top dose activity change, negative = inhibition, usual class: inhibitors | actives 0.13% (n = 410,000);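 note: loss of luciferase light is scored as toxicity; potency is the fitted concentration of half-maximal effect; % is set by controls: 0 for no effect and ±100 for the full control effect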
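Compound-treated cells are incubated 24 hr at 37 deg C under 5% CO2 after a 12 hour attachment period, then luciferase detection reagent is added and luminescence is measured following 12 min at room temperature; lowered signal indicates toxicity.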
GLP1R ag – agonists of human GLP-1 receptor; Potency, µM (doses to about 45.6 µM), for the others: top-dose activation, usual class: activators; P43220; HEK293 GLP-1R CRE-luciferase, luminescence, 4-6 h; cells express a hypersensitive GLP-1R form; actives 0.007% (n = 380,000); note: potency is the fitted concentration of half-maximal effect; % of control where 0% means no effect
PTHR1 agonist – agonists of human PTHR1 parathyroid hormone receptor. AID 743266. HEK293 GP2 PTHR1 cells, GloSensor cAMP luminescence, 1 h. actives 0.075% (n = 410,000). Potency, µM (highest dose often 115 µM), inactives show top-dose activation, hits mostly activators; note: potency is the fitted concentration of half-maximal effect; nearly all actives have a fitted effect of over 55% in size
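HEK-293-derived GP2 cells expressing PTHR1 and a GloSensor cAMP reporter, 3,000/well, plated overnight, given luciferin plus IBMX (each 0.5 mM as added) for 1 h at 37 °C, then compound for 1 h at 37 °C. Luminescence was read after 15 min at room temperature.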
TSHR antagonist – human thyrotropin receptor antagonism | TSHR-expressing cells, TSH-stimulated cAMP HTRF, 2 h; hits give low values | activity change, negative = inhibition, % at 11.5 µM | actives 0.2% (n = 330,000) | AID 504810;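 active = activity change below a set negative limit, meaning inhibition stronger than a set level, cut at about -70% in these data; inconclusive = activity change between two set negative limits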; note: % is set by controls: 0 for no effect and ±100 for the full control effect
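Inhibition of cAMP made by TSHR-expressing cells under TSH stimulation (4nM final, EC80; 2 h, 37 deg C) is quantified with a one-step lysis HTRF kit, anti-cAMP cryptate versus cAMP-d2.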
An asterisk follows results filed as active; i = inactive; ? = inconclusive; . = no result shown; [ ] = dose if it differs, or a comment. A selection: hits, their analogues and other compounds. The true share with any hit is near 1.8%. Unless noted, calls come from the whole dose curve; as a rule, active = well fitted curve in the direction sought with a large enough effect; inconclusive = small, poorly fitted or top-dose-only effect, or another doubt; inactive = no such curve, though single readings can be large; an effect the other way counts as inactive or inconclusive.

SMILES | GLP-1R inv ag | GLP1R cytotox | GLP1R ag | PTHR1 agonist | TSHR antagonist
O=c1[nH]c(/C=C\c2cccc(O)c2)nc(O)c1[N+](=O)[O-] | 4% | 0% | -1% | i | 1
CC1CCCCC1NCC#CCOc1ccc(Cl)cc1 (centres undefined) | 11µM* | 2% | -3% | i | 16
CC(CCc1ccccc1)NC(=O)CNc1cccc([N+](=O)[O-])c1 (centres undefined) | 10µM* | -10% | 10% | -12% | -5
Cc1cccc(C)c1N(CC(=O)Nc1cc(Cl)ccc1Oc1ccccc1)S(C)(=O)=O | 4.5µM* | -16% | -4% | -20%[57.5 µM] | -2
Cc1ccc(C23CC4CC(CC(NC(=O)N5CCN(C)CC5)(C4)C2)C3)cc1 | ? | -2% | -3% | i | .
Cc1ccc(NC(=O)CN(C)Cc2cccs2)cc1Cl | ? | 3% | 23% | i | 1
CCOC(=O)c1cc(S(=O)(=O)N2CCN(c3ccccc3OC)CC2)[nH]n1 | 0% | 17% | . | i | .
O=C(CSc1ccccc1)N1CCc2c([nH]c3ccccc23)C1c1ccc(Cl)cc1 (centres undefined) | 5µM* | 1% | . | i | .
O=C(CCc1ccccc1)NCc1ccc2c(c1)CCN2C(=O)c1ccc(Cl)cc1 | 8% | 4% | . | ? | .
O=C(N[C@@H](Cc1ccccc1)C(=O)N1CCC2(CC1)NCCc1[nH]cnc12)c1cccc(Br)c1 | 10µM* | -22% | 8% | i | -2
CCC1CN(C(=O)Nc2cccc3c2CCCC3)c2cc(Cl)ccc2O1 (centres undefined) | 10µM* | -16% | . | -12% | .
COc1ccc(NC(=O)C2(C)CCN2C(=O)c2ccccc2CCc2ccccc2)cc1OC (centres undefined) | ? | ? | -1% | -29% | .
CSc1ccccc1NC(=O)CN(C)Cc1ccc(Br)cc1 | 7.1µM* | 11% | 17% | i | -11
Cc1cc2cc(CCNC(=O)C(C)C)c(=O)[nH]c2cc1C | -2% | 4% | -7% | -9%[57.5 µM] | .
CCOC(=O)c1cc(-c2ccccc2)n(CC(=O)NC2CCC(C)CC2)c1C (centres undefined) | -6% | 3% | . | i | .
O=C(NC1CCOc2ccccc21)c1ccccn1 (centres undefined) | 1% | -5% | 21% | i | -92*
CC(C)c1cccc(C(C)C)c1NC1=NS(=O)(=O)c2ccccc21 | -16% | -1% | . | -1% | .
CC1=C(C(=O)OC2CCCC2)C(c2coc3ccccc3c2=O)C2=C(CC(C)(C)CC2=O)N1 (centres undefined) | 2.5µM* | -8% | 15% | -52% | -5
Cc1nn(-c2ccccc2)c(Cl)c1C(=O)NCC(C)C | -5% | 6% | 1% | i | -5
CCCNCC1C(Oc2ccc(Cl)cc2Cl)C(=O)N1c1cccc(C)c1C (centres undefined) | ? | ? | 0% | -1% | -1
Cc1nn(C(C)(C)C)c(OC(=O)c2ccc3c(c2)OCO3)c1S(=O)(=O)c1ccccc1 | 10µM* | -6% | -6% | -1%[57.5 µM] | -4
Cc1ccc(S(=O)(=O)N(C)c2ccc(OCC(=O)OCc3cccc(Br)c3)cc2)cc1 | -15% | -8% | 8% | i | .
COc1ccc(-c2cc(C3CCN(Cc4cccc(C(F)(F)F)c4)CC3)[nH]n2)cc1 | 5µM* | ? | 5% | -91% | -8
O=C(NC12CC3CC(CC(C3)C1)C2)N1CCN(c2nc(-c3ccccc3)cs2)CC1 | 3.2µM* | 1% | -10% | -28%[57.5 µM] | -25
CN(C)S(=O)(=O)N(CC(=O)Nc1ccc(Br)cc1F)c1ccccc1 | ? | 4% | 12% | -12% | .
SMILES | GLP-1R inv ag | GLP1R cytotox | GLP1R ag | PTHR1 agonist | TSHR antagonist
Cn1nnnc1SCC1=C(C(=O)O)N2C(=O)[C@@H](NC(=O)[C@H](O)c3ccccc3)[C@H]2SC1 | 1% | -10% | -1% | 21% | 7
CC(C)(C)c1ccc(C(=O)N2CCCC2c2cccs2)cc1 (centres undefined) | 11µM* | 13% | 5% | -94% | 8
CCCCn1c(C23CC4CC(CC(C4)C2)C3)n[nH]c1=S | 7.1µM* | -6% | -11% | i | -29
Cc1ccc(C)c(SCC(=O)OC/C(O)=C(\C#N)c2nc3ccccc3[nH]2)c1 | ? | ? | -1% | -11% | -3
CCN(C(=O)CN1C(=O)COc2ccc(S(=O)(=O)N3CCOCC3)cc21)c1cccc(C)c1 | 3% | 8% | . | i | .
CC(Sc1nc(-c2ccccc2)cc(C(F)(F)F)n1)C(=O)O (centres undefined) | -2% | 5% | 3% | 5% | -10
Cc1c(NC(=O)c2ccc(-c3ccc(F)cc3)o2)cccc1-c1nc2ncccc2o1 | 17% | 4% | . | -9% | .
Cc1ccc(C(=O)N2c3ccccc3N(Cc3ccccc3)C(=O)C2(C)C)cc1 | 11µM* | 26% | 0% | -22%[57.5 µM] | ?
CCOc1cccc(C2c3c(oc4cc(C)c(C)cc4c3=O)C(=O)N2c2nc(C)c(C)s2)c1 (centres undefined) | 7% | 3% | . | 7% | .
CN1CCN(c2nc(-c3ccccc3)c3cc(Cl)ccc3n2)CC1 | -33% | 117% | 1% | i | -1
O=C(CCc1ccc(S(=O)(=O)NC2CCCCC2)cc1)N(Cc1ccccc1)Cc1ccccc1 | 8.9µM* | -1% | -4% | -6%[57.5 µM] | 19
COC(=O)C1CCN(CC(=O)Nc2cc(C)c3c(=O)oc4ccccc4c3n2)CC1 | 15% | -4% | 0% | -24% | .
Cc1cc(=O)n(CC(=O)NCc2ccc(OC(C)C)cc2)c2c1c(C)nn2-c1cccc(F)c1 | 2% | 9% | . | i | .
Cc1ccc(C)c(N(C)C(=O)c2cc3c(s2)-c2ccccc2OC3)c1 | ? | 7% | 10% | 2% | .
Cn1ccc2cc(-c3ccc4ncnc(NCc5cccc(F)c5)c4c3)ccc21 | . | . | . | . | -6
O=C(CSc1nnc(COc2ccccc2)n1-c1ccccc1)c1cccs1 | 8.9µM* | 6% | 0% | -17%[57.5 µM] | -25
O=C(N/N=C/c1cccc2ccccc12)c1ccncc1 | 17% | -15% | -6% | i | -22
C/C(=N/Nc1ccc([N+](=O)[O-])cc1)c1c[nH]c2ccccc12 | 2.5µM* | -12% | 6% | -29% | -17
CCN(CC)c1ccc(NC(=O)CN2CCN(CC(=O)Nc3ccc(F)cc3)CC2)cc1 | 13µM* | -5% | -2% | i | 6
CCOc1cccc(/C=N/NC(=S)Nc2cc(S(=O)(=O)N3CCOCC3)ccc2N2CCOCC2)c1O | 5µM* | -3% | 1% | -12% | -4
Cc1ccc(NC(=O)NC(C)c2c(-n3cccc3)sc(C)c2C)cc1F (centres undefined) | ? | -28% | . | -40% | .
CCOC(=O)c1nc(C)sc1-c1ccnn1S(=O)(=O)c1ccc(C)cc1 | 47% | 5% | 24% | -61% | -78*
COc1cc(-c2nnc(SCC(=O)N(Cc3ccccc3)C(C)(C)C)o2)cc(OC)c1OC | ? | 26% | 5% | -4%[57.5 µM] | -6
C=CCNCC(=O)N1N=C(c2ccc3ccccc3c2)CC1c1ccc(OC)cc1 (centres undefined) | 13µM* | ? | 21% | -25% | 9
